TDP-43 tox inh: rescues yeast from TDP-43 toxicity | yeast TDP-43 toxicity rescue, BacTiter-Glo growth, 24 h | Potency, µM (titrated, usually from 46.1 µM), usual class: activators | actives 0.45% (n = 45,000); active = well fitted activation curve with a large enough effect; note: 0% is about no effect; nearly all actives have a fitted effect of over 55% in size
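TDP-43-expressing yeast, pregrown in raffinose, seeded at OD600 0.02 in galactose medium with compound for 24 hr at 30 deg C. Growth read by BacTiter-Glo luminescence, so rescue of toxicity appears as activation.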
Starred values were filed as active, the others as inactive. The sample as a whole holds a higher share of hits than the screen did. Potency is the fitted concentration of half-maximal effect.

`COc1ccccc1/C=N/NC(=O)c1c(-c2ccccc2)noc1C` gave TDP-43 tox inh inactive.
Cc1ccc(NC(=O)CCNC(=O)c2ccc([N+](=O)[O-])cc2)cc1C was read as TDP-43 tox inh inactive.
For O=C(Nc1cccc(S(=O)(=O)Nc2ccc(Cl)cc2)c1)c1cc2c(s1)CCCC2 the results were TDP-43 tox inh inactive.
`O=C(Oc1ccc2ccc(=O)oc2c1)c1cccs1` gave TDP-43 tox inh inactive.
For CNc1cccc(-c2ccccc2C(C)=O)n1 the results were TDP-43 tox inh inactive.
`OC(c1ccccc1)c1ncc(-c2ccc(C(F)(F)F)cc2)[nH]1` (stereo unspecified) gave TDP-43 tox inh inactive.
O=C(CSc1ncn[nH]1)NCCc1ccc(Cl)cc1Cl was read as TDP-43 tox inh inactive.
Cc1nnc(SCc2nc3sc4c(c3c(=O)[nH]2)CCCC4)n(N)c1=O was read as TDP-43 tox inh inactive.
Cc1cc(NC(=O)CSc2nc3ccccc3cc2C#N)no1 was read as TDP-43 tox inh inactive.
For CC1(Oc2cccc(F)c2)CCN(Cc2ccc(-c3ccccn3)cc2)C1 (stereo unspecified) the results were TDP-43 tox inh inactive.
`O=C(/C=C/c1ccccc1)NCCSCc1ccccc1` gave TDP-43 tox inh inactive.
`COc1ccc(-c2csc3ncnc(N4CCN(c5ccccc5OC)CC4)c23)cc1` gave TDP-43 tox inh 14µM*.
Screening O=[N+]([O-])c1ccc(Oc2ccc(/C=N/O)cc2)nc1 returned TDP-43 tox inh inactive.
Screening CCCCSc1nc(C)c(C(C)=O)cc1C#N returned TDP-43 tox inh 6.3µM*.
For CC(C)(C)C(=O)Nc1nnc(CC(=O)NCc2ccccc2)s1 the results were TDP-43 tox inh inactive.
`Cc1cc2c(c(N3CCOCC3)n1)C(=O)OC2` gave TDP-43 tox inh inactive.
`CCOC(=O)C(=CNc1cc(C)ccn1)C(=O)OCC` gave TDP-43 tox inh inactive.
Screening COC(=O)Oc1cncc(C(=O)O)c1 returned TDP-43 tox inh inactive.
For CC1CCCC(NC(=O)COC(=O)c2ccc([N+](=O)[O-])o2)C1C (stereo unspecified) the results were TDP-43 tox inh 13µM*.
COc1ccc(Cl)cc1NC(=S)NCCSc1ccc(C)cc1 was read as TDP-43 tox inh 13µM*.
For CC(=O)c1ccc2c(c1)OCCOCCOc1ccccc1OCCOCCO2 the results were TDP-43 tox inh 16µM*.
COC(=O)c1ccc(COc2ccc(/C=N/O)cc2OC)o1 was read as TDP-43 tox inh inactive.
O=C(Nc1ccc(C(=O)O)cc1)/C(=C/c1ccc2c(c1)OCO2)NC(=O)c1cccc(Br)c1 was read as TDP-43 tox inh inactive.
Screening COc1cc(/C=C2\C(=O)ON=C2c2ccccc2)cc(OC)c1OC returned TDP-43 tox inh 11µM*.
Cc1nn(-c2ccccc2)c(N)c1Sc1ccc([N+](=O)[O-])cc1 was read as TDP-43 tox inh 14µM*.
`O=C(/C=C/c1ccncc1)c1ccc2c(c1)OCCO2` gave TDP-43 tox inh inactive.
Screening COc1ccc(OC)c(CNc2ccc3c(c2)CCC3)c1 returned TDP-43 tox inh inactive.
Screening N#Cc1ccccc1NC(=O)CSc1n[nH]c(=O)n1C1CC1 returned TDP-43 tox inh inactive.
`O=C(O)CCCC(=O)Nc1nc(-c2ccc(F)cc2)cs1` gave TDP-43 tox inh inactive.
Screening O/N=C/c1ccc(OCc2ccccc2)c(Br)c1 returned TDP-43 tox inh 11µM*.
Screening Cc1cccc(C2c3[nH]c4ccccc4c3CCN2Cc2ccc(C)s2)n1 (stereo unspecified) returned TDP-43 tox inh inactive.
O=C(CCl)N=c1sccn1Cc1ccc(Cl)cc1Cl was read as TDP-43 tox inh 20µM*.
`CCc1cccc(C)c1NC(=O)CCCSc1nc2ccccc2s1` gave TDP-43 tox inh inactive.
Screening COc1ccc(C2CC(c3cccs3)=NN2C(=O)c2ccc(Br)o2)cc1 (stereo unspecified) returned TDP-43 tox inh inactive.
Screening CC(C)CCNC(=O)C(c1ccc(O)cc1)N(Cc1cccs1)C(=O)C1COc2ccccc2O1 (stereo unspecified) returned TDP-43 tox inh inactive.
Screening O=C(CNC(=O)C1COc2ccccc2O1)N/N=C\c1cccc(O)c1 (stereo unspecified) returned TDP-43 tox inh inactive.
For COc1ccc(C)cc1Nc1nc(-c2c[nH]c3ccccc23)cs1 the results were TDP-43 tox inh inactive.
Screening CCN(CCCNC(=O)C1CCN(S(=O)(=O)N2CCOCC2)CC1)c1cccc(C)c1 returned TDP-43 tox inh inactive.
CC(=O)N1CCN(C(=O)C2CCN(S(=O)(=O)c3ccccc3C(F)(F)F)CC2)CC1 was read as TDP-43 tox inh inactive.
`Clc1ccc(-c2cnc3ccccc3n2)cc1` gave TDP-43 tox inh inactive.
For COc1ccccc1N1C(=O)c2cccc3c(N(C)CCO)ccc(c23)C1=O the results were TDP-43 tox inh inactive.
`Cc1nc2ccc(C(=O)N(C)Cc3ccco3)cn2c1N(C)C(=O)CCc1ccccc1` gave TDP-43 tox inh inactive.
`CCOC(=O)C1(C)CCCCN1C(=O)c1ccco1` (stereo unspecified) gave TDP-43 tox inh inactive.
For COc1ccc(Cl)cc1NC(=O)CSC1=NN2CCCC(=O)N=C2S1 the results were TDP-43 tox inh 14µM*.
O=C(Nc1ccc2c(c1)CCC2)c1cccc(F)c1 was read as TDP-43 tox inh 16µM*.
Screening COC(=O)COc1cccc(NC(=O)c2cccc(C)c2)c1 returned TDP-43 tox inh inactive.
For COc1cc(C(=O)NC2CCN(CC(=O)NC3CCCCC3C)CC2)cc(OC)c1OC (stereo unspecified) the results were TDP-43 tox inh inactive.
Screening CCOc1ccc(S(=O)(=O)NCCC(=O)Nc2nnc(C)s2)cc1 returned TDP-43 tox inh inactive.
Screening NS(=O)(=O)c1cccc(NC(=O)CSc2nnc(C3CC3)n2Cc2ccccc2)c1 returned TDP-43 tox inh inactive.
Screening Cc1cccc(N2CCN(C(=O)c3ccc4[nH]c(C)c(C)c4c3)CC2)c1C returned TDP-43 tox inh inactive.
For COc1ccc(/C=C(\C#N)C(=O)OCC(=O)Nc2c(C)cccc2C)cc1 the results were TDP-43 tox inh inactive.
`Cc1ccc(NC(=O)Cn2ccc(=O)[nH]c2=O)cc1` gave TDP-43 tox inh inactive.
`Cc1c(C(=S)Nc2ccccc2)cnn1-c1ccc([N+](=O)[O-])cc1` gave TDP-43 tox inh inactive.
`Cc1cc(C)c2oc(-c3ccc(NC(=O)COc4ccccc4C)cc3)nc2c1` gave TDP-43 tox inh inactive.
`Cc1cccc(Nc2c3c(nc4nncn24)CCC3)c1` gave TDP-43 tox inh inactive.
`N=C(N)SCc1cn2ccccc2n1` gave TDP-43 tox inh inactive.
For N/C(=N\OC(=O)c1ccc([N+](=O)[O-])cc1)c1cccnc1 the results were TDP-43 tox inh inactive.
For CCc1nnc(NC(=O)c2ccc(COc3ccccc3Cl)o2)s1 the results were TDP-43 tox inh inactive.
CC(O)(c1cccc(F)c1)c1nc(-c2ccncc2)cs1 (stereo unspecified) was read as TDP-43 tox inh inactive.
`CCCS(=O)(=O)c1nc(S(=O)(=O)c2ccc(C)cc2)c(NC(C)c2ccccc2)s1` (stereo unspecified) gave TDP-43 tox inh inactive.
